PubChem BioAssay (EPA / NIEHS)
Activity calls are given as the source filed them. How the source made its calls: active means hit-call score of the fitted dose curve at least 0.9, where 1 is the maximum; inactive means score below 0.9.

Key:
Conditions in all cases: mRNA level, 48 h; actives raise or lower the signal
CYP4A11 (gene 1579) = assay: LTEA_HepaRG_CYP4A11: Life Technologies and Expression Analysis (LTEA) Assay for CYP4A11 using HepaRG (AID 2283486)
How it was run: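 Readout is CYP4A11 mRNA induction or suppression (qRT-PCR, ACTB/GAPDH/POLR2A normalization) in human HepaRG cells after 48 h chemical treatment, concentrations to 100 uM in 0.5% DMSO, fitted bidirectionally against vehicle.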

[1] = read-out: DNA damage-inducible transcript 3 (DDIT3), DDIT3 (gene 1649); assay: LTEA_HepaRG_DDIT3: Life Technologies and Expression Analysis (LTEA) Assay for DNA damage-inducible transcript 3 (DDIT3) using HepaRG (AID 2283488)
How it was run: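 DDIT3 transcript was quantified by qRT-PCR with ACTB/GAPDH/POLR2A normalization after 48 h chemical treatment of differentiated HepaRG cells in 0.5% DMSO. Dosing was eight-point, half-log, top 100 uM, duplicate wells. Curves fitted bidirectionally versus DMSO.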

[2] = read-out: Pro-epidermal growth factor (Homo sapiens) (UniProt P01133); assay: LTEA_HepaRG_EGF: Life Technologies and Expression Analysis (LTEA) Assay for Epidermal growth factor (EGF) using HepaRG (AID 2283489)
How it was run: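 EGF expression changes in human HepaRG cells are scored by bidirectional fitting relative to 0.5% DMSO controls. Chemicals are tested at eight half-log concentrations up to 100 uM for 48 h in serum-free induction medium.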

[3] = read-out: Early growth response protein 1 (EGR1) transcription factor, EGR1 (gene 1958); assay: LTEA_HepaRG_EGR1: Life Technologies and Expression Analysis (LTEA) Assay for Early growth response protein 1 (EGR1) transcription factor using HepaRG (AID 2283490)
How it was run: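 EGR1 expression change in human HepaRG after 48 h chemical exposure, assessed by housekeeping-normalized qRT-PCR; concentration-response up to 100 uM, fitted in both directions against DMSO controls.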

[4] = read-out: Ezrin (EZR), EZR (gene 7430); assay: LTEA_HepaRG_EZR: Life Technologies and Expression Analysis (LTEA) Assay for Ezrin (EZR) using HepaRG (AID 2283491)
How it was run: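 HepaRG, 48 h chemical exposure, 8-pt half-log series from 100 uM, 0.5% DMSO vehicle, duplicates. Read-out: EZR mRNA by TaqMan qRT-PCR (Fluidigm array), housekeeping-normalized; bidirectional curve fit vs DMSO baseline.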

CYP3A5 (gene 1577) = assay: LTEA_HepaRG_CYP3A5: Life Technologies and Expression Analysis (LTEA) Assay for CYP3A5 using HepaRG (AID 2283493)
How it was run: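 mRNA levels were quantified by qRT-PCR on Fluidigm arrays and normalized to three housekeeping genes. Differentiated HepaRG cells received 48 h exposure (top 100 uM, half-log steps, 0.5% DMSO vehicle, duplicate); bidirectional fitting versus DMSO.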

[5] = read-out: Cytochrome P450 4A22 (Homo sapiens) (UniProt Q5TCH4); assay: LTEA_HepaRG_CYP4A22: Life Technologies and Expression Analysis (LTEA) Assay for Cytochrome P450 4A22 (CYP4A22) using HepaRG (AID 2283495)
How it was run: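 Cryopreserved HepaRG cells, plated and cultured 48 h, then switched to serum-free induction medium and treated 48 h (duplicates, up to 100 uM, half-log steps, 0.5% DMSO). Expression change of CYP4A22 was fitted bidirectionally against vehicle.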

[6] = read-out: Cytochrome P450 7A1 (Homo sapiens) (UniProt P22680); assay: LTEA_HepaRG_CYP7A1: Life Technologies and Expression Analysis (LTEA) Assay for Cytochrome P450 7A1 (CYP7A1) using HepaRG (AID 2283496)
How it was run: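 HepaRG, 48 h exposure, 8-pt half-log series from 100 uM, 0.5% DMSO vehicle, duplicates. Readout: TaqMan qRT-PCR mRNA vs three housekeeping genes; bidirectional curve fit against DMSO baseline.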

[7] = read-out: Glutathione S-Transferase (GSTA2), GSTA2 (gene 2939); assay: LTEA_HepaRG_GSTA2: Life Technologies and Expression Analysis (LTEA) Assay for Glutathione S-Transferase (GSTA2) using HepaRG (AID 2283497)
How it was run: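 Oxidative-stress marker GSTA2 is quantified by TaqMan qRT-PCR in HepaRG cultures treated 48 h across an eight-point range to 100 uM. Expression is normalized to endogenous controls and compared with 0.5% DMSO vehicle.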

[8] = read-out: Glutamate-cysteine ligase catalytic (GCLC), GCLC (gene 2729); assay: LTEA_HepaRG_GCLC: Life Technologies and Expression Analysis (LTEA) Assay for Glutamate-cysteine ligase catalytic (GCLC) using HepaRG (AID 2283498)
How it was run: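 Oxidative-stress marker GCLC is measured as mRNA change in human HepaRG liver cells after 48 h chemical treatment in 0.5% DMSO, eight concentrations from 100 uM. Activity is fitted bidirectionally against vehicle.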

[9] = read-out: growth arrest and DNA damage 45 (GADD45G), GADD45G (gene 10912); assay: LTEA_HepaRG_GADD45G: Life Technologies and Expression Analysis (LTEA) Assay for growth arrest and DNA damage 45 (GADD45G) using HepaRG (AID 2283499)
How it was run: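 Human hepatic HepaRG line treated 48 h with chemicals (eight concentrations, half-log steps from 100 uM); transcript induction or repression of GADD45G scored by qRT-PCR versus DMSO vehicle.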

[10] = read-out: Glutamate-cysteine ligase regulatory (GCLM), GCLM (gene 2730); assay: LTEA_HepaRG_GCLM: Life Technologies and Expression Analysis (LTEA) Assay for Glutamate-cysteine ligase regulatory (GCLM) using HepaRG (AID 2283500)
How it was run: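 GCLM expression quantified by qRT-PCR, normalized to three housekeeping genes, after 48 h chemical treatment of HepaRG cells in duplicate at 8 concentrations (top 100 uM, half-log steps, 0.5% DMSO). Changes fitted both directions against vehicle.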

[11] = read-out: Glutathione S-transferase M3 (GSTM3), GSTM3 (gene 2947); assay: LTEA_HepaRG_GSTM3: Life Technologies and Expression Analysis (LTEA) Assay for Glutathione S-transferase M3 (GSTM3) using HepaRG (AID 2283501)
How it was run: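 Changes in GSTM3 expression, an oxidative-stress marker, were scored by bidirectional curve fitting against 0.5% DMSO vehicle. Human HepaRG cultures received chemicals for 48 h in duplicate, highest concentration 100 uM with half-log dilutions.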

[12] = read-out: Hypoxia-inducible factor 1-alpha (Homo sapiens) (UniProt Q16665); assay: LTEA_HepaRG_HIF1A: Life Technologies and Expression Analysis (LTEA) Assay for Hypoxia-inducible factor 1 (HIF1A) Trancription factor using HepaRG (AID 2283503)
How it was run: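 HIF1A transcript level read by qRT-PCR (ACTB, GAPDH, POLR2A normalization) after 48 h chemical exposure of HepaRG cultures. Eight half-log concentrations, top 100 uM, 0.5% DMSO vehicle, duplicates; bidirectional curve fit against DMSO baseline.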

[13] = read-out: 3-Hydroxy-3-Methylglutaryl-CoA Synthase 2 (HMGCS2), HMGCS2 (gene 3158); assay: LTEA_HepaRG_HMGCS2: Life Technologies and Expression Analysis (LTEA) Assay for 3-Hydroxy-3-Methylglutaryl-CoA Synthase 2 (HMGCS2) using HepaRG (AID 2283504)
How it was run: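 Expression of HMGCS2 in human HepaRG liver cells is measured by qRT-PCR 48 h after dosing (highest 100 uM, half-log series, 0.5% DMSO). Values come from bidirectional concentration-response fitting with DMSO as baseline.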

HGF (gene 3082) = assay: LTEA_HepaRG_HGF: Life Technologies and Expression Analysis (LTEA) Assay for Hepatocyte Growth Facto (HGF) using HepaRG (AID 2283505)
How it was run: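 Gain or loss of HGF mRNA in human HepaRG liver cells after 48 h chemical exposure; eight concentrations up to 100 uM with 0.5% DMSO vehicle, quantified by TaqMan qRT-PCR.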

[14] = read-out: Fatty Acid-Binding Protein 1 (FABP1), FABP1 (gene 2168); assay: LTEA_HepaRG_FABP1: Life Technologies and Expression Analysis (LTEA) Assay for Fatty Acid-Binding Protein 1 (FABP1) using HepaRG (AID 2283494)
How it was run: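 Values reflect bidirectional concentration-response fitting of FABP1 mRNA change against 0.5% DMSO controls. Human HepaRG cultures received eight half-log doses (top 100 uM) for 48 h; expression quantified by TaqMan qRT-PCR with housekeeping-gene normalization.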

[15] = read-out: Heat shock 70 kDa protein 1 (HSPA1A), gene 3303; assay: LTEA_HepaRG_HSPA1A: Life Technologies and Expression Analysis (LTEA) Assay for Heat shock 70 kDa protein 1 (HSPA1A) using HepaRG (AID 2283502)
How it was run: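 HSPA1A expression measured by qRT-PCR with ACTB/GAPDH/POLR2A normalization; curves fitted in both directions relative to DMSO vehicle. Exposure: 48 h in HepaRG cells, duplicate 8-point half-log series from 100 uM, 0.5% DMSO, serum-free induction medium.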

[16] = read-out: Cytochrome P450 3A4 (Homo sapiens) (UniProt P08684); assay: LTEA_HepaRG_CYP3A4: Life Technologies and Expression Analysis (LTEA) Assay for CYP3A4 using HepaRG (AID 2283487)
How it was run: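 CYP3A4 transcript measured by TaqMan qRT-PCR and normalized to three housekeeping genes after 48 h chemical exposure of human HepaRG cells. Top concentration 100 uM, half-log steps, 0.5% DMSO vehicle; gain or loss fitted against DMSO baseline.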

[17] = read-out: Cytochrome P450 3A7 (Homo sapiens) (UniProt P24462); assay: LTEA_HepaRG_CYP3A7: Life Technologies and Expression Analysis (LTEA) Assay for CYP3A7 using HepaRG (AID 2283492)
How it was run: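 Cells were thawed, plated, cultured 48 h, then treated for a further 48 h with chemicals (eight-point half-log series from 100 uM, 0.5% DMSO). RNA was isolated and CYP3A7 expression quantified by qRT-PCR normalised to ACTB, GAPDH and POLR2A.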

Measured: AC50

Hypoxia-inducible factor 1-alpha (Homo sapiens), sequence (Q16665 whole entry, looked up): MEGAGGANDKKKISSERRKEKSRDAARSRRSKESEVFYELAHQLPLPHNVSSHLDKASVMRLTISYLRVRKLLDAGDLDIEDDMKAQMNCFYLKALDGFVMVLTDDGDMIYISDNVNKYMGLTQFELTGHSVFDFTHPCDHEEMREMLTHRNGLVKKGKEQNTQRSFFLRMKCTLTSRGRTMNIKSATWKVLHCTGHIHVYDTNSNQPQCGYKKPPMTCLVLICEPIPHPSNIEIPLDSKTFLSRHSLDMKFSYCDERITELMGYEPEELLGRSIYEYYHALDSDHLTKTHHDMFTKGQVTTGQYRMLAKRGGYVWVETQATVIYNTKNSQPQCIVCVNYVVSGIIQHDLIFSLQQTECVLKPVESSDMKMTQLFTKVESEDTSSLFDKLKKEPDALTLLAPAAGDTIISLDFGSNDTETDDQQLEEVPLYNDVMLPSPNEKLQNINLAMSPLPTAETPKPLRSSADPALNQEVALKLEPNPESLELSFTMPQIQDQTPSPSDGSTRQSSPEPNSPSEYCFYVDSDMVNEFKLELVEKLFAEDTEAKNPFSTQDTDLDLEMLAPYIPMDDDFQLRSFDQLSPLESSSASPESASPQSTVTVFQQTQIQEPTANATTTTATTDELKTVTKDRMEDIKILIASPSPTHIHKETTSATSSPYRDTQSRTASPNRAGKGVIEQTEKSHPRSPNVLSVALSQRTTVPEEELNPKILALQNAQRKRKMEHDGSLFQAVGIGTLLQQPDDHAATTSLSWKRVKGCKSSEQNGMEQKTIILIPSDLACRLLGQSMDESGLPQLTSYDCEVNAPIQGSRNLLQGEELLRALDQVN
Cytochrome P450 3A4 (Homo sapiens), sequence (P08684 whole entry, looked up): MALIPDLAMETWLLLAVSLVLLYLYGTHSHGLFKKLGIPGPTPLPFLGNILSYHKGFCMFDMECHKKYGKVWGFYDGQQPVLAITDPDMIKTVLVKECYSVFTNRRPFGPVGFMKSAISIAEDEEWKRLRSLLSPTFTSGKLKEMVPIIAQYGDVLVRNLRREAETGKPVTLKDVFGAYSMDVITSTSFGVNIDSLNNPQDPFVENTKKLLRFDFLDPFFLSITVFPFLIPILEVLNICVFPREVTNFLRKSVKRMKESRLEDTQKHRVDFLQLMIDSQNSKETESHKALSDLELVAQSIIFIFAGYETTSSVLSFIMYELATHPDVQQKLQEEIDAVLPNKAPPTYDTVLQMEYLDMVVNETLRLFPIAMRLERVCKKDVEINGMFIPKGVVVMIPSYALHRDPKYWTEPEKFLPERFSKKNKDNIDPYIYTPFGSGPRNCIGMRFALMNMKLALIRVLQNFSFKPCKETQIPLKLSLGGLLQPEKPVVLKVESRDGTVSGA
Cytochrome P450 3A7 (Homo sapiens), sequence (P24462 whole entry, looked up): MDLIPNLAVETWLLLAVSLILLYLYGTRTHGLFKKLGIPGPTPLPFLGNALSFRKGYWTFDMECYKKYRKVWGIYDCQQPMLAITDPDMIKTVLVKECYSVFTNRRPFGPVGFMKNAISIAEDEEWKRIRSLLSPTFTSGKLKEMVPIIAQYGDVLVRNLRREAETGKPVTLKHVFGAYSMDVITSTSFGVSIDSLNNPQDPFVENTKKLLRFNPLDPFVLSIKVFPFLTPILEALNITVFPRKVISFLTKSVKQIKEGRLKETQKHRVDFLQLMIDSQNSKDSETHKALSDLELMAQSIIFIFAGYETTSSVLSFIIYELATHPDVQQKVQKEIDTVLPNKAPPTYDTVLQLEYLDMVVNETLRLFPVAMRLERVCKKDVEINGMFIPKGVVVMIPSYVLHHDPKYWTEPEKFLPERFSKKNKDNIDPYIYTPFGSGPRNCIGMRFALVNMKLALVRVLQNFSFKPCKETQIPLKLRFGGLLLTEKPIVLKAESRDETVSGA

CN(C)C(=O)NC1(c2ccccc2)CCN(CCC[C@]2(c3ccc(Cl)c(Cl)c3)CCCN(C(=O)c3ccccc3)C2)CC1
inactive: [2] | CYP3A5 (gene 1577) | [11] | [12] | [13]
active: CYP4A11 (gene 1579) 23.6 µM | [1] 18.1 µM | [3] 23.1 µM | [4] 23.4 µM | [5] 23.7 µM | [6] 22.2 µM | [7] 20.3 µM | [8] 21.9 µM | [9] 20.4 µM | [10] 12.5 µM | HGF (gene 3082) 22.5 µM

CC(C)NCC(O)c1ccc(O)c(O)c1 (stereo unspecified)
inactive: CYP4A11 (gene 1579) | [1] | [2] | [3] | [5] | [8] | [10]
active: [4] 1.8 µM | CYP3A5 (gene 1577) 0.153 µM | [14] 0.479 µM | [6] 0.212 µM | [7] 0.222 µM | [11] 0.273 µM | [15] 0.116 µM | [13] 0.173 µM | HGF (gene 3082) 0.166 µM

Cn1cnc2c1c(=O)[nH]c(=O)n2C
inactive: [1] | [2] | [3] | [4] | [14] | [7] | [8] | [10] | [11] | [13] | HGF (gene 3082)

O=C1NC(=O)C(c2ccccc2)(c2ccccc2)N1
active: CYP4A11 (gene 1579) 12.1 µM | [14] 17.9 µM | [5] 9.92 µM | [7] 9.92 µM
not listed: [12] | [15] | [16] | [17]
inactive: all other assays above

O=NO
not listed: [9] | [14] | [15]
inactive: all other assays above
